# Measured values published in PubChem BioAssay (NCATS).
# Records with an inconclusive call do not appear. A call without a number means that no potency is given here. Activity calls are given as the source filed them. Unless noted, the call rests on the fitted dose curve; in most records, active means well fitted curve in the direction sought with a large enough effect; inconclusive means small, poorly fitted or top-dose-only effect, or another doubt; inactive means no such curve, though single readings can be large; an effect the other way counts as inactive or inconclusive.
# Legend:
# [1] = qHTS to identify inhibitors of the type 1 interferon - major histocompatibility complex class I in skeletal muscle: primary screen against the NCATS Mechanism Interrogation Plate v5.0 (MIPE) Libary (AID 1347411); settings: iHSKM cells + IFN-b, HiBiT-tagged MHC-I luminescence, 24 h; series mostly up to 45.8 µM; further: nearly all actives have a fitted effect of over 65% in size; further: potency means the concentration at half of the fitted maximal effect
# In short: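 Luminescence from CRISPR HiBit-tagged endogenous HLA-B in human myoblasts reported MHC class I level after 24 h of IFN-beta (4 ng/ml) plus compound. Compounds ran as 11-point 1:3 series, top 46 uM final.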
# [2] = biological target: Calcium and integrin-binding protein 1 (Homo sapiens) (UniProt Q99828); experiment: Primary qHTS for Identification of Calcium Integrin Binding Protein 1 (CIB1) Competitor (AID 1508620); settings: CIB1-GST / FITC-alphaIIb peptide fluorescence polarization; series mostly up to 57.7 µM;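 further: GST tagged CIB1 binding a fluorescein labelled alphaIIb integrin peptide tracer; top concentration of the series differs between compounds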
# Sequence of Calcium and integrin-binding protein 1 (Homo sapiens) (Q99828 whole entry, looked up): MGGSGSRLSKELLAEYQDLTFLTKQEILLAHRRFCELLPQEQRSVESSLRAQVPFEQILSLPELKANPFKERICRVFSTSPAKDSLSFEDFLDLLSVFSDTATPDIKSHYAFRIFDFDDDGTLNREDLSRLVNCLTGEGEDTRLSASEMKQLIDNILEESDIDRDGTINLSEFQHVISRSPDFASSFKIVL
# In short: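 Fluorescence polarization competition: CIB1-GST (1 uM final) preincubated with compound 15 min at room temperature, then FITC-labeled alphaIIb peptide (100 nM final) added for another 15 min. Polarization read at Ex 480/Em 540.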
# [3] = Primary qHTS for small molecule stabilizers of the endoplasmic reticulum resident proteome: Secreted ER Calcium Modulated Protein (SERCaMP) assay (AID 1508630); settings: SH-SY5Y GLuc-SERCaMP (Gaussia luciferase released on ER calcium loss) secretion, thapsigargin, luminescence; series mostly up to 38.4 µM; further: potency means the concentration at half of the fitted maximal effect
# In short: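 The SH-SY5Y reporter protocol was run at 3 concentrations up to 38.3 uM (primary) or 11 concentrations (follow-up): 16 h compound, 100 nM thapsigargin for 4 h, then extracellular luciferase luminescence.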
# [4] = biological target: Cytochrome P450 2D6 (Homo sapiens) (UniProt P10635); experiment: Cytochrome P450 family 2 subfamily D member 6 (CYP2D6) small molecule antagonists: luciferase biochemical (cell-free) qHTS assay (AID 1645840; active means well fitted curve in the direction sought with a large enough effect in the repeat runs; an effect the other way counts as inactive or inconclusive; further: nearly all actives have a fitted effect of over 55% in size; further: potency means the concentration at half of the fitted maximal effect); settings: P450-Glo CYP2D6 enzyme, luciferin luminescence, 1 h; series mostly up to 57.4 µM
# Sequence of Cytochrome P450 2D6 (Homo sapiens) (P10635 whole entry, looked up): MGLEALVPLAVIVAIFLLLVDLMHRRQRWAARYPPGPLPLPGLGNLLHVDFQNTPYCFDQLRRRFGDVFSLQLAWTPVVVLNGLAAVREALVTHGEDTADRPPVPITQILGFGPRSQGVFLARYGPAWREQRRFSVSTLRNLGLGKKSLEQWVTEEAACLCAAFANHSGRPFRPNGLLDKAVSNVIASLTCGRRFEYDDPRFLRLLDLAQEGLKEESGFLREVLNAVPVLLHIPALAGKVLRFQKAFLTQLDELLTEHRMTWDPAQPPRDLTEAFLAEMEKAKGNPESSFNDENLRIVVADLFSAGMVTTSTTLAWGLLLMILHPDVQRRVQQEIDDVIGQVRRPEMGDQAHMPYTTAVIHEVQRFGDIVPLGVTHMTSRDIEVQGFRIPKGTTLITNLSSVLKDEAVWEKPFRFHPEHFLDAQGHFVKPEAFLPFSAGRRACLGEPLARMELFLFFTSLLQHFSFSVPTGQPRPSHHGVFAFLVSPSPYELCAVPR
# In short: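 P450-Glo CYP2D6 system: proluciferin substrate converted by enzyme to luciferin, read by luminescence proportional to activity. Enzyme-substrate mix with compound 10 min at room temperature, then NADPH regeneration 1 h before detection reagent.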
# [5] = biological target: Cytochrome P450 2C9 (Homo sapiens) (UniProt P11712); experiment: Cytochrome P450 family 2 subfamily C member 9 (CYP2C9) small molecule antagonists: luciferase biochemical (cell-free) qHTS assay (AID 1645842; active means well fitted curve in the direction sought with a large enough effect in the repeat runs; an effect the other way counts as inactive or inconclusive; further: nearly all actives have a fitted effect of over 55% in size; further: potency means the concentration at half of the fitted maximal effect); settings: P450-Glo CYP2C9 enzyme assay, luciferin luminescence; series mostly up to 57.4 µM
# Sequence of Cytochrome P450 2C9 (Homo sapiens) (P11712 whole entry, looked up): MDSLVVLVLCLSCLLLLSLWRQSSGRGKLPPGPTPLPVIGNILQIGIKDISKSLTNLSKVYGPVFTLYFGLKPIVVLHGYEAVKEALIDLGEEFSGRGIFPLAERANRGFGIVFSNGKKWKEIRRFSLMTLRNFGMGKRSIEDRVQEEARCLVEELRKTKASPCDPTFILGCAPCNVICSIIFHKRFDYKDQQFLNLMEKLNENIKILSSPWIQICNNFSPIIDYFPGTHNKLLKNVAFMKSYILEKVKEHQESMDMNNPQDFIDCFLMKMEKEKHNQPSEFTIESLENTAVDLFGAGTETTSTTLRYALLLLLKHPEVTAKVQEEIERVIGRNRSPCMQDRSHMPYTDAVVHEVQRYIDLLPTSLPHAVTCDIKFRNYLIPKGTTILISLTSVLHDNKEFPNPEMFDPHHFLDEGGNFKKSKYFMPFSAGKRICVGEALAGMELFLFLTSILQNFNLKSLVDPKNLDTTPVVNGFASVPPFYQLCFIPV
# In short: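 P450-Glo CYP2C9 system: proluciferin substrate with enzyme in mix containing 0.4% BSA, 10 min at room temperature, then NADPH regeneration solution added and incubated 1 h at 37C. Detection reagent stopped reaction; luminescence read after 20 min as RLU.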
# [6] = biological target: Protein phosphatase 1D (Homo sapiens) (UniProt O15297); experiment: RapidFire Mass Spectrometry qHTS Assay for Modulators of WT P53-Induced Phosphatase 1 (WIP1) (AID 1347424); settings: WIP1 dephosphorylation of phosphopeptide, RapidFire MS; series mostly up to 63 µM;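 further: amount of dephosphorylated VEPPL-S-QETFS peptide product formed by WIP1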
# Sequence of Protein phosphatase 1D (Homo sapiens) (O15297 whole entry, looked up): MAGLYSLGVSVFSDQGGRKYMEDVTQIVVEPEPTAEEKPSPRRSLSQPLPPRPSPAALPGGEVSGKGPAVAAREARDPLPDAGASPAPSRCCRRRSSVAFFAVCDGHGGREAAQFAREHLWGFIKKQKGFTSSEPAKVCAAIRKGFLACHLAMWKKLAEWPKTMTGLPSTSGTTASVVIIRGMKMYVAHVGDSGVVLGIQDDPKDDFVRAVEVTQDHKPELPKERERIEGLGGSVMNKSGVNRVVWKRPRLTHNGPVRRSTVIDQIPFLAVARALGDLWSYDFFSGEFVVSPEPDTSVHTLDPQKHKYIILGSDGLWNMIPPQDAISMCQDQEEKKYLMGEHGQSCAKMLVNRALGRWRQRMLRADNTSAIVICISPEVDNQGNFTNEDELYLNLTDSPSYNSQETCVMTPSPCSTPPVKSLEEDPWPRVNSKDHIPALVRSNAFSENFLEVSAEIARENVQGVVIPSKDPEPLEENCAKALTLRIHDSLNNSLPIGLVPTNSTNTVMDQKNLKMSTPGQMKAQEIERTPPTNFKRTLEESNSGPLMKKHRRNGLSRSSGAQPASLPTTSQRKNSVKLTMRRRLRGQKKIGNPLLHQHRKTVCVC
# In short: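 Mass-spectrometric measurement of dephosphorylated peptide after a 5 min room-temperature reaction of 10 nM WIP1 with 2 uM phosphopeptide, following 1 h compound preincubation in 30 mM MgCl2 buffer.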
# [7] = biological target: Protein phosphatase 1D (Homo sapiens) (UniProt O15297); experiment: Rhodamine-PBP qHTS Assay for Modulators of WT P53-Induced Phosphatase 1 (WIP1) (AID 1347425); settings: recombinant WIP1, Rhodamine-PBP phosphate fluorescence, real-time; series mostly up to 57.5 µM
# In short: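 The read-out is the change in Rhodamine-PBP fluorescence (f1 - f0, ex 525/em 598 nm) as Pi is released, read each minute for 11 min. Final reaction: 5 nM WIP1, 10 uM phosphopeptide VEPPL-pS-QETFS, 10 uM Rh-PBP, 50 mM Tris-HCl pH 7.5, 30 mM MgCl2. Compound was preincubated with enzyme for 1 hour at room temperature.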
# [8] = Validation qHTS assay for inhibitors of Activation Induced Cytidine Deaminase (AID): UDG Counterscreen signal (AID 1347427); settings: biochemical UDG counterscreen, fluorescence signal; series mostly up to 115 µM
# In short: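 Fluorescence at 560 nm excitation, 665 nm emission reports UDG signal after 250 mM NaOH (2x) addition and 30 min. Enzymes (AID 1 uM, UDG 2 U/mL, at 4/3x) preincubated 10 min with compound, then 4 h with 4x 250 nM DJC20/DJC23 substrate at room temperature.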
# [9] = biological target: Single-stranded DNA cytosine deaminase (Homo sapiens) (UniProt Q9GZX7); experiment: Validation qHTS assay for inhibitors of Activation Induced Cytidine Deaminase (AID): AID signal (AID 1347429); settings: Recombinant AID, FRET ssDNA deamination with UDG, fluorescence; series mostly up to 115 µM
# Sequence of Single-stranded DNA cytosine deaminase (Homo sapiens) (Q9GZX7 whole entry, looked up): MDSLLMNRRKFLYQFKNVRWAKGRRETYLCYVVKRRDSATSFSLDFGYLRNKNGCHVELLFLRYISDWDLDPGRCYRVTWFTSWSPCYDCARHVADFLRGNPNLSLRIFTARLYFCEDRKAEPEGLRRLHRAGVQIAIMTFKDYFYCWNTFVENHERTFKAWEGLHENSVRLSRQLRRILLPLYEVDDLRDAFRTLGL
# In short: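 Compounds (final up to 114 uM) preincubated with AID plus UDG; 250 nM DJC20/DJC23 substrate mix (4x stock) added, 4 hr at room temperature, then NaOH, 30 min. Read 1 fluorescence at 540 nm excitation, 590 nm emission.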
# [10] = A High-Content qHTS Against Drug Library for the Identification of Small Molecules that Inhibit DYT1 Early Onset Primary Dystonia-Associated Cell Pathology (AID 1645839; calls by dose curve); settings: HEK293 Flp-In EGFP-delE TorsinA, punctate imaging, 48 h; series mostly up to 46.1 µM
# In short: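 Induced EGFP-delE TorsinA cells are imaged after 48 h of compound treatment. Punctate fusion-protein distribution gives the %pathology value, while nuclei counts flag toxicity. Wild-type EGFP-hTOR1A cells define the normal pattern.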
# [11] = Primary qHTS for inhibitors of La Crosse Virus (LACV) - induced cell death in SH-SY5Y cells (AID 1508616); settings: SH-SY5Y LACV cytopathicity rescue, ATP luminescence, 6 d; series mostly up to 4.29 µM;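 further: top concentration of the series differs between compounds; higher means more rescue of cells from virus-induced death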
# In short: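 Rescue of virus-induced death was read as ATPLite luminescence after 6 days at 37C, scaled between DMSO wells with LACV and without virus. Cells were SH-SY5Y, 6000/well, infected at 0.01 MOI after compound addition.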
# [12] = biological target: Cytochrome P450 3A4 (Homo sapiens) (UniProt P08684); experiment: Cytochrome P450 family 3 subfamily A member 4 (CYP3A4) small molecule antagonists: luciferase qHTS assay (AID 1645841; active means well fitted curve in the direction sought with a large enough effect in the repeat runs; an effect the other way counts as inactive or inconclusive; further: nearly all actives have a fitted effect of over 45% in size); settings: P450-Glo CYP3A4 enzyme assay, luciferin luminescence; series mostly up to 57.4 µM
# Sequence of Cytochrome P450 3A4 (Homo sapiens) (P08684 whole entry, looked up): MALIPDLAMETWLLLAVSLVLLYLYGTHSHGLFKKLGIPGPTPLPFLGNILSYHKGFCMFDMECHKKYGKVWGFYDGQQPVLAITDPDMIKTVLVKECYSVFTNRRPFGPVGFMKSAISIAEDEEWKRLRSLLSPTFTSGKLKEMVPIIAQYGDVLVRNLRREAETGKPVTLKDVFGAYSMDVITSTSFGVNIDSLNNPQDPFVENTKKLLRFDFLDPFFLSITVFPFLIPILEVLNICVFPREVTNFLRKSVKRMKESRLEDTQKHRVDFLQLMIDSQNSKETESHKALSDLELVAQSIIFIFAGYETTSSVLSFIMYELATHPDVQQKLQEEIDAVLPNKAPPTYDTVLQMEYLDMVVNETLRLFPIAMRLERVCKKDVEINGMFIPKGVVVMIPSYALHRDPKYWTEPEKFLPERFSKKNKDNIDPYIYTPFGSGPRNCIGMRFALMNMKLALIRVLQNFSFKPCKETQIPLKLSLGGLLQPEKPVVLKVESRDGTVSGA
# In short: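 P450-Glo CYP3A4 enzyme with proluciferin substrate was preincubated with DMSO-dissolved compounds for 10 min at room temperature. NADPH regeneration solution started a 1 h reaction. Detection reagent stopped it, and luminescence was read after 20 min.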
# [13] = biological target: Calcium and integrin-binding protein 1 (Homo sapiens) (UniProt Q99828); experiment: Confirmatory qHTS for Identification of Calcium Integrin Binding Protein 1 (CIB1) Competitor (AID 1508617); settings: CIB1 binding competition assay, biochemical qHTS; series mostly up to 114 µM; further: potency means the concentration at half of the fitted maximal effect; nearly all actives have a fitted effect of over 65% in size
# In short: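 Compounds at up to 114 uM final met 1 uM GST-tagged CIB1 for 15 min at room temperature (HEPES pH 7.4, 5 mM CaCl2). FITC-labelled alphaIIb peptide, 100 nM, added; polarization read after 15 min more.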
# [14] = Confirmatory qHTS for small molecule stabilizers of the endoplasmic reticulum resident proteome: Secreted ER Calcium Modulated Protein (SERCaMP) assay (AID 1508628); settings: SERCaMP secreted luciferase ER calcium/proteostasis reporter; series mostly up to 76.3 µM; further: nearly all actives have a fitted effect of over 40% in size; further: potency means the concentration at half of the fitted maximal effect
# In short: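 Reporter secretion upon ER calcium depletion (100 nM thapsigargin, 4 h, 37C) is measured as medium luminescence with coelenterazine, after 16 h compound pretreatment of SH-SY5Y-GLuc-SERCaMP cells; primary at three concentrations up to 38.3 uM, follow-up at 11 (up to 76.6 uM).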
smiles,measurement,setting,value
COc1ccc(-c2nc(N3CCOCC3)c3sc(CN(C)c4ncc(C(=O)NO)cn4)cc3n2)cn1,Potency,[1],0.033 µM (active)
same,Potency,[2],inactive
same,Potency,[3],inactive
C[C@]12CC[C@@H]3c4ccc(O)cc4C[C@@H](CCCCCCCCCS(=O)CCCC(F)(F)C(F)(F)F)[C@H]3[C@H]1CC[C@H]2O (some centres not stated),Potency,[1],inactive
same,Potency,[2],inactive
same,Potency,[3],inactive
COc1ccc(-n2c(C)c([N+](=O)[O-])c3ccc(O)cc32)cc1,Potency,[1],inactive
same,Potency,[2],inactive
same,Potency,[3],inactive
CC(C)(C(=O)NCC(F)(F)C(F)(F)F)C(=O)N[C@@H]1C(=O)Nc2ccccc2-c2ccccc21,Potency,[1],inactive
same,Potency,[2],inactive
same,Potency,[3],inactive
N[C@@]1(C(=O)O)CS(=O)(=O)[C@H]2[C@H](C(=O)O)[C@H]21,Potency,[1],inactive
same,Potency,[2],inactive
same,Potency,[3],inactive
CN(C)Cc1ccc(-c2nc3cccc4c3n2CCNC4=O)cc1,Potency,[1],14.7 µM (active)
same,Potency,[2],inactive
same,Potency,[3],inactive
CC(C)[C@H](CO)Nc1nc(Nc2ccc(C(=O)O)c(Cl)c2)c2ncn(C(C)C)c2n1,Potency,[1],inactive
same,Potency,[2],inactive
same,Potency,[3],inactive
COc1cc(N2CCC(N3CCN(C)CC3)CC2)ccc1Nc1ncnc(Nc2ccccc2S(=O)(=O)C(C)C)n1,Potency,[1],4.15 µM (active)
same,Potency,[2],inactive
same,Potency,[3],inactive
same,Potency,[4],inactive
same,Potency,[5],inactive
CC(C)C(C)C=CC(C)C1CCC2C3=CC=C4CC(O)CCC4(C)C3CCC21C (configuration not stated),Potency,[1],inactive
same,Potency,[2],inactive
same,Potency,[3],1.49 µM (active)
CCOC(CN1C(=O)[C@](CC(=O)Nc2ccc(C)cc2)(NC(=O)Nc2ccc(C)cc2)c2ccccc21)OCC,Potency,[1],inactive
same,Potency,[2],inactive
same,Potency,[3],inactive
COc1cc(N2CCC(N3CCN(C)CC3)CC2)ccc1Nc1ncc(Cl)c(Nc2ccccc2S(=O)(=O)C(C)C)n1,Potency,[1],18.6 µM (active)
same,Potency,[2],inactive
same,Potency,[3],inactive
CN[C@@H](C)C(=O)N[C@H]1CN(C(=O)CC(C)C)CC[C@H]2CC[C@@H](C(=O)NC(c3ccccc3)c3ccccc3)N2C1=O,Potency,[1],inactive
same,Potency,[2],inactive
same,Potency,[3],inactive
same,Potency,[4],inactive
same,Potency,[5],inactive
CNC(=O)c1ccc2cc(C3(O)CCn4cncc43)ccc2c1 (configuration not stated),Potency,[1],inactive
same,Potency,[2],inactive
same,Potency,[3],inactive
O=C(O)c1ccccc1C(=O)Nc1ccc(-c2ccccc2)cc1,Potency,[1],29.4 µM (active)
same,Potency,[2],inactive
same,Potency,[3],inactive
O=C(O)CCC1CCC(c2cc(F)ccc2F)(S(=O)(=O)c2ccc(Cl)cc2)CC1 (configuration not stated),Potency,[1],inactive
same,Potency,[2],inactive
same,Potency,[3],inactive
same,Potency,[4],inactive
O=C(N[C@@H](c1ccccc1)[C@@H]1CCCCN1)c1cccc(C(F)(F)F)c1Cl,Potency,[1],inactive
same,Potency,[2],inactive
same,Potency,[3],inactive
Cc1c(NC(=O)c2ccc(C(C)(C)C)cc2)cccc1-c1cn(C)c(=O)c(Nc2ccc(C(=O)N3CCOCC3)cc2)n1,Potency,[1],inactive
same,Potency,[2],inactive
same,Potency,[3],inactive
same,Potency,[4],inactive
same,Potency,[5],2.13 µM (active)
CC(C)(C)Cn1c(N)nc2ccc(-c3[nH]c(C(C)(C)C)nc3-c3ccc(F)cc3)nc21,Potency,[1],inactive
same,Potency,[2],inactive
same,Potency,[3],inactive
same,Potency,[4],15.1 µM (active)
same,Potency,[5],5.35 µM (active)
O=C(NC1CCOCC1)c1ccc(-c2cc(-c3cn[nH]c3-c3ccccn3)ccn2)cc1,Potency,[1],inactive
same,Potency,[2],inactive
same,Potency,[3],inactive
same,Potency,[4],inactive
CN1CCN(CCOc2cc(OC3CCOCC3)c3c(Nc4c(Cl)ccc5c4OCO5)ncnc3c2)CC1,Potency,[1],29.4 µM (active)
same,Potency,[2],inactive
same,Potency,[3],inactive
CC(C)OC(=O)C(C)(C)Oc1ccc(C(=O)c2ccc(Cl)cc2)cc1,outcome,[6],inactive
same,outcome,[7],inactive
same,outcome,[8],inactive
same,Potency,[9],inactive
same,Potency,[10],inactive
O=c1[nH]cnc2c1ncn2[C@H]1CC[C@@H](CO)O1,outcome,[6],inactive
same,outcome,[7],inactive
same,outcome,[11],inactive
same,Potency,[10],inactive
same,outcome,[12],inactive
O=c1c(-c2ccc(O)cc2)coc2cc(O)ccc12,outcome,[11],inactive
CCc1ccc(C=C2SC(=S)NC2=O)cc1,Potency,[13],8.91 µM (active)
O=c1cc(-c2ccccc2)oc2cc(O)c(O)c(O)c12,Potency,[13],39.8 µM (active)
O=C1c2ccccc2-[n+]2ccc3c([nH]c4ccccc43)c21,Potency,[14],20 µM (active)
O=c1ccn([C@@H]2O[C@H](CO)[C@H](O)[C@H]2O)c(=O)[nH]1,Potency,[14],inactive
Cc1nnc(C(C)C)n1C1C[C@H]2CC[C@@H](C1)N2CC[C@H](NC(=O)C1CCC(F)(F)CC1)c1ccccc1 (some centres not stated),Potency,[2],inactive
same,Potency,[3],inactive
O=C(CCc1ccc(O)cc1)c1c(O)cc(O)cc1O[C@@H]1O[C@H](CO)[C@H](O)[C@H](O)[C@H]1O,Potency,[2],inactive
same,Potency,[3],inactive
NC(=O)c1cccc(-c2cc(Nc3ccc(OC(F)(F)F)cc3)ncn2)c1,Potency,[2],inactive
same,Potency,[4],26.8 µM (active)
same,Potency,[5],15.1 µM (active)
